Bioassay records from PubChem BioAssay.
A selection: hits, their analogues and other compounds. The true share with any hit is near 5.5%.
RORgamma inh = qHTS for inhibitors of ROR gamma transcriptional activity; Drosophila S2 Gal4-RORgamma UAS-luciferase reporter, 20 h; Potency, µM (series often up to 53.6 µM), actives largely listed as inhibitors; 310,000 compounds, 5.4% hits; further: nearly all actives have a fitted effect of over 60% in size
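Compounds are pin-transferred onto Drosophila Schneider cells expressing a copper-inducible Gal4–ROR gamma transactivation domain fusion. After 1 hr, copper sulfate is added to 700 uM final; luciferase is read 20 hr later.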
MBNL1-CUG inh = qHTS Assay for Inhibitors of MBNL1-poly(CUG) RNA binding; Potency, µM (doses to about 57.5 µM), most hits filed as inhibitors; Muscleblind-like protein 1 (Homo sapiens), Q9NR56; TR-FRET MBNL1-His/biotin-(CUG)12 binding, 665/545 ratio; 280,000 compounds, 0.036% hits; AID 2675, 2010; active means well fitted inhibition curve with a large enough effect in the signal ratio, with a control signal flat, not every such curve was filed as active; inconclusive means small, poorly fitted or top-dose-only effect, or effect the other way, or a change in a side signal; inactive means no such curve, though single readings can be large or run the other way; the % refers to the signal ratio
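Ratiometric TR-FRET (665 over 545 nm, excitation 340 nm) tracks disruption of MBNL1-His/biotin-(CUG)12 complex after 60 min at room temperature, with compounds at 92 nM to 58 uM final.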
CBFb-RUNX1 inh = qHTS Assay for Compounds Blocking the Interaction Between CBF-beta and RUNX1 for the Treatment of Acute Myeloid Leukemia. Potency, µM (top dose mostly 59.8 µM), most hits filed as inhibitors. AlphaScreen CBFb-His/RUNX1-biotin binding, biochemical. 230,000 tested, under 10 active. AID 1477, 2009. Runt-related transcription factor 1 (Homo sapiens) + Core-binding factor subunit beta …
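Room-temperature protein-protein interaction test with 30 nM each of His-tagged CBF-beta and biotinylated RUNX1, 15 min with compound, then 90 min with nickel plus streptavidin beads. Signal read in AlphaScreen mode.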
Six1-Eya2 inh = qHTS Assay for Inhibitors of the Six1/Eya2 Interaction. Homeobox protein SIX1 (Homo sapiens) + Protein phosphatase EYA2 (Homo sapiens), …. AlphaScreen GST-Six1/His-Eya2 binding, biochemical; active compounds read low. activity change, % (no concentration beside the values). 360,000 compounds, 0.56% hits. AID 651725, 2012; in the data active means activity change below about -65%; inconclusive means mostly about -30% to -63%
Target sequence (O00167 whole entry, looked up): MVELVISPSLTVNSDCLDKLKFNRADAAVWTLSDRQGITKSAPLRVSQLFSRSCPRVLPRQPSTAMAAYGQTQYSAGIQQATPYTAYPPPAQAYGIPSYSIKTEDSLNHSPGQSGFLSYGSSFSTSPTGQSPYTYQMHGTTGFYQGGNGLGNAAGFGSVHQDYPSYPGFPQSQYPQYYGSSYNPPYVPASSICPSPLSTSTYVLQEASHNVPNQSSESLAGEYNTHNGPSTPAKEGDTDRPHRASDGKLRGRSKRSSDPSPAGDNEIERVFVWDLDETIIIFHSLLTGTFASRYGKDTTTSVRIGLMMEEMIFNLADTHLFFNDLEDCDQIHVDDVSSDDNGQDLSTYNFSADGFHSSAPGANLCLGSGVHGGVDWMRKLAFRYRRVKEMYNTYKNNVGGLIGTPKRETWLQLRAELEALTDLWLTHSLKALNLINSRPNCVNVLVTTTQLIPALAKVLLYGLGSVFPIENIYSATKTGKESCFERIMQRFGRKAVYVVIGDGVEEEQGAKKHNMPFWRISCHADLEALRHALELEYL
Target sequence (Q15475 whole entry, looked up): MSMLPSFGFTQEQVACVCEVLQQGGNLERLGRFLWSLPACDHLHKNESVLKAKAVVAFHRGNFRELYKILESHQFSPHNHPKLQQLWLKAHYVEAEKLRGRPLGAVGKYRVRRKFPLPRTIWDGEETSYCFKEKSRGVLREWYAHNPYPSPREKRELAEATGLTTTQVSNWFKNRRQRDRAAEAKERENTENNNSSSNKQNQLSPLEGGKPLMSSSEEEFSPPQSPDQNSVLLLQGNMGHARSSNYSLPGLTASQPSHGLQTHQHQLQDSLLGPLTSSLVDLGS
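Homogeneous AlphaScreen proximity assay pairing GST-Six1 with His-tagged Eya2 (added as 5X mix: 250 nM and 500 nM) in 50 mM Tris pH 8.0, 300 mM NaCl, 1 mM TCEP. Glutathione donor and nickel acceptor beads; 1 h, 37 °C, dark.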
CtBP-E1A inh = qHTS Assay for Inhibitors of the CtBP/E1A Interaction; CtBP / adenovirus E1A interaction (AlphaScreen); AlphaScreen GST-E1A/His-CtBP binding, 1536-well; active compounds read low; activity change, % (test concentration not listed); 340,000 compounds, 0.49% hits; AID 651724, 2012; in the data active means activity change below about -65%; inconclusive means mostly about -30% to -63%
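Steps: dispense buffer (Tris pH 8.0, NaCl 300 mM, TCEP 1 mM, BSA, Tween 20); add 5X protein mix (GST-E1A, His-CtBP, 125 nM each); pin 23 nL compound; 2 h at 37 °C, dark; add 5X beads (50 ug/mL); 1 h; read.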
Gal4-VP16 FLuc = VP16 counterscreen qHTS for inhibitors of ROR gamma transcriptional activity; Drosophila S2 Gal4-VP16 UAS-luciferase, luminescence, 20 h; Potency, µM (series often up to 53.6 µM), hits mostly inhibitors; 310,000 compounds, 3.5% hits; AID 2546, 2010;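 further: Gal4-VP16 expression switched on by copper sulfate through the metallothionein promoter; nearly all actives have a fitted effect of over 50% in size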
A number is an active result; – = inactive; ? = inconclusive; · = no result shown; [ ] = another dose, or the depositor's remark. Unless noted, the call rests on the fitted dose curve; in most records, active means well fitted curve in the direction sought with a large enough effect; inconclusive means small, poorly fitted or top-dose-only effect, or another doubt; inactive means no such curve, though single readings can be large; an effect the other way counts as inactive or inconclusive.

SMILES | RORgamma inh | MBNL1-CUG inh | CBFb-RUNX1 inh | Six1-Eya2 inh | CtBP-E1A inh | Gal4-VP16 FLuc
c1ccc(-c2nn[nH]n2)c(Nc2cccc3c2CCCC3)c1 | – | · | – | · | · | –
Cc1cc(C)n(S(=O)(=O)/C=C/c2ccccc2)n1 | 16µM | – | – | – | – | –
Cc1ccc(NC(=O)Cc2nn(C)c(=O)c3ccccc23)cc1F | – | – | – | – | – | 11.2µM
COc1ccc(NC(=O)Cn2nnc(-c3ccccc3)c2COc2ccc3ccccc3c2)cn1 | · | · | · | – | – | ·
Cc1nc2ccc(NC(=S)NC3CCCCC3)cc2nc1C | 5µM | ? | – | – | · | –[10 µM]
CC1=CC(=O)C=C(C)C1=NOc1ccccc1[N+](=O)[O-] | 10µM | ? | – | – | – | ?
Cc1cc(C)nc(NN2C(=O)/C(=C/c3ccccc3)SC2=S)n1 | 12.6µM | – | – | – | – | –
O=C(N/N=C/c1cccs1)C1COc2ccccc2O1 (stereo unspecified) | ? | ? | – | – | – | ?
Cc1cccc(NC(=S)Nc2ccccn2)c1 | 0.5µM | – | – | – | – | 6.3µM
N#Cc1cccc(NC(=O)N2CCCC3(CCN(C(=O)c4csnn4)CC3)C2)c1 | – | · | · | · | · | –
Cc1nn(-c2ccc(C(=O)O)cc2)c(N)c1-c1ccccc1 | 10µM | – | – | – | – | ?
CS(=O)(=O)Nc1ccc(-c2ccc(/C=C3\SC(N)=NC3=O)o2)cc1 | – | ? | · | ? | -68 | –
CCOc1ccc(C(=O)NNC(=O)CCNC(=O)c2ccco2)cc1OC | · | · | · | – | – | ·
O=C(CSCc1ccccc1Br)NNC(=S)NCc1ccco1 | ? | – | · | – | – | 10µM
CC(C)(C)NC(=S)N/N=C\c1ccc(-c2ccc([N+](=O)[O-])cc2)o1 | ? | ? | – | – | – | ?
Cc1ccc(S(=O)(=O)NCC(=O)N(CC(=O)NCC2CCCO2)Cc2ccc(Cl)cc2)cc1 (stereo unspecified) | – | – | · | – | – | ?
CC(C)CNC(=S)NC(=O)c1ccc(Cl)cc1Cl | 7.1µM | – | – | – | – | 5.6µM
CC(=NNC(=S)Nc1ccccc1Cl)c1ccccn1 | · | · | · | -90 | -66 | ·
CCn1c(SC(C)C)nnc1-c1cc(-c2ccccc2)sc1N | 6.3µM | – | – | – | – | 7.1µM
CCN(CC)CCCNc1nc2cc(OC)c(OC)cc2c2nc(-c3ccccc3)nn12 | 10µM | – | – | – | – | ?
CSCC[C@H](NC(=O)C1CCN(S(=O)(=O)c2ccc(C)cc2C)CC1)c1nc2ccccc2[nH]1 | · | · | · | – | – | ·
COc1ccc(N/C=C/C(=O)c2ccccc2)cc1 | 7.9µM | – | · | – | · | 10µM
C#CC1(NC(=S)Nc2cccc(OC)c2)CCCCC1 | · | · | · | – | – | ·
CSC(=S)N/N=C/c1ccc(N(C)C)cc1 | 0.25µM | – | ? | – | – | 2µM
Nc1nc(N)n(-c2ccccc2)c(=Nc2ccccc2)n1 | – | – | · | – | – | –
SMILES | RORgamma inh | MBNL1-CUG inh | CBFb-RUNX1 inh | Six1-Eya2 inh | CtBP-E1A inh | Gal4-VP16 FLuc
N/C(=N\OC(=O)c1ccc2ccccc2c1)c1ccccn1 | 4.47µM | – | – | – | – | 7.94µM
C/C(=N\NC(=S)NC(C)C)c1ccccc1OC(F)F | 1.8µM | – | – | – | – | 5.6µM
Cc1nc2scc(C)n2c(=O)c1S(=O)(=O)Nc1ccc(N2CCOCC2)c(Cl)c1 | – | – | · | – | – | 11µM
CC(C)(C)[C@H]1COC(=O)CC/C=C\C[C@H](CC(=O)N(CCO)Cc2ccccc2)C(=O)N1 | · | · | · | – | – | ·
O=C(Nc1ccccc1)N1CCCN(Cc2ccccc2F)C1 | – | – | – | – | – | –
CC(C)(C)c1cc(C(=O)NC2CC2)n(Cc2ccc(F)cc2)n1 | – | – | – | – | – | –
COc1ccccc1N1CCN(C2=NS(=O)(=O)c3ccccc32)CC1 | – | – | – | – | – | –
COc1ccc(C(=O)NC2CCCc3ccccc32)cc1Br (stereo unspecified) | – | – | · | – | – | –
COc1ccccc1-n1cc(-c2ccc(C)cc2)[nH]c1=S | 2.8µM | – | · | – | – | 7.1µM
C=CCn1c(CCC(O)COCCCCC)n[nH]c1=S (stereo unspecified) | ? | – | – | – | – | –
CCC(=O)NNc1nc2c(C)cccc2s1 | 11µM | – | – | – | – | ?
COCCn1c(C)cc(C2=NNC(=Nc3ccccc3F)SC2)c1C | 0.794µM | – | – | – | – | ?
Clc1ccccc1/C=N/Nc1cc(N2CCOCC2)ncn1 | – | – | · | – | – | ?
CN1C/C(=C/c2ccncc2)C(=O)/C(=C/c2ccncc2)C1 | 12.6µM | – | · | – | – | 3.98µM
CC1CCN(C(=O)C(=O)c2cn(CC(=O)N3CCCC3)c3ccccc23)CC1 | – | – | · | – | – | –
Cc1cccc(C)c1N1C(=O)CC(N(O)c2ccccc2)C1=O (stereo unspecified) | 11µM | – | – | – | – | –
Cc1cc(NC(=O)COc2ccccc2)n(-c2ccccc2)n1 | – | – | – | – | – | –
Fc1cccc(/C=N/Nc2ccc3ccccc3n2)c1 | 7.1µM | – | – | – | – | ?
FC(F)(F)c1cc(Oc2ccccc2)nc(-c2ccccn2)n1 | ? | – | – | – | – | –
Cc1cccc2cc3c(NC(=O)c4ccccn4)nn(C)c3nc12 | 2µM | – | – | – | – | 4µM
Cc1ccc(C(C)C)cc1S(=O)(=O)NCc1ccccn1 | 14µM | – | · | – | · | ?
O=C(Oc1c(CN2CCOCC2)cc(Cl)c2cccnc12)c1ccccc1Br | 6.3µM | · | · | -94 | -69 | 4µM
